From PubChem BioAssay AID1851 (National Center for Advancing Translational Sciences (NCATS), 2009) come the findings set out here.

One may read the AC50 as the concentration giving half of the maximal activity seen.

Molecules are shown by their SMILES. About 5,800 (36%) of roughly 16,000 compounds were called active. Another 23% or so got no clear call; they are omitted. Some of the results follow. Unmarked numbers belong to inactive results. The call rests on the fitted dose curve; in most records, active means well fitted curve in the direction sought with a large enough effect; inconclusive means small, poorly fitted or top-dose-only effect, or effect the other way; inactive means no such curve, though single readings can be large or run the other way.
On the % scale 0 is the no-effect control and ±100 the full control effect.

The target in the test is Cytochrome P450 2C19 (Homo sapiens) (UniProt P33261). Briefly: Cytochrome panel assay with activity outcomes. The note with it: recombinant CYP, pro-luciferin dealkylation, luminescence, p450-cyp2c19; series mostly up to 57.1 µM.
Sequence of Cytochrome P450 2C19 (Homo sapiens) (P33261 whole entry, looked up): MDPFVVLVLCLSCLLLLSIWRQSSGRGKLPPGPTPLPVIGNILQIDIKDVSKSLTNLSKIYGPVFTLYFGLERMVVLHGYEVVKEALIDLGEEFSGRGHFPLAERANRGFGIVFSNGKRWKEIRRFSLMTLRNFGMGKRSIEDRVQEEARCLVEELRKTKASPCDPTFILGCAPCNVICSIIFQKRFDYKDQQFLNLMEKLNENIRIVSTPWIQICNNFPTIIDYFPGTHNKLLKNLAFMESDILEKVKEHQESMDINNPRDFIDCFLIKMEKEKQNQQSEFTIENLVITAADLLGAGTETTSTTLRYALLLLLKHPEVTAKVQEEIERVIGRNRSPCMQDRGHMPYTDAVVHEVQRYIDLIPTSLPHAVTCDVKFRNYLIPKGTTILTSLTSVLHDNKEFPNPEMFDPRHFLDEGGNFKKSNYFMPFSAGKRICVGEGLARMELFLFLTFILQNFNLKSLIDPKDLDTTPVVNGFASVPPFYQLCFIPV
As to `COc1cccc(/C=c2/s/c(=C(\C#N)C(=O)N3CCOCC3)n(-c3ccccc3)c2=O)c1`, the AC50 entry is “inactive”. In the case of `CC1(C)SC(=S)N(Cc2ccc3c(c2)OCO3)C1N(O)C(=O)NC1CCCCC1` (centres undefined), the concentration at half-maximal activity (AC50) is 3.55 µM (active). The same measure, in the same setting: in the case of `O=C1CSC(c2ccccn2)N1c1ccc(Cl)c(Cl)c1` (centres undefined) it was 3.55 µM (active).

With `CC(C)(C)c1[nH]nc2c1C(c1ccc(OC(=O)c3ccco3)cc1)C(C#N)=C(N)O2` (centres undefined), the AC50 entry was “inactive”. Same read-out and setting: for `COc1ccccc1COC(=O)Nc1c(C)nn(C)c1Cl` the value was 3.55 µM (active); for `CCC/C=C(\CCC)C(NP(=O)(c1ccccc1)c1ccccc1)c1ccc(-c2ccccc2)cc1` (centres undefined), 7.94 µM (active); for `Cc1nc(SCC(=O)Nc2ccc(N3CCOCC3)cc2)nc(C)c1C`, 25.1 µM (active). Same read-out and setting: in the case of `COc1ccc(-n2c(=O)c(-c3cccs3)nc3cnc(N4CCN(C)CC4)nc32)cc1` it was “inactive”; in that of `CCCS(=O)(=O)N1CCCC(C(=O)NCCN2CCOCC2)C1` (centres undefined), “inactive”.

On to `CC(=O)NC(NC(C)=O)c1ccc(Br)cc1`, for which the AC50 entry is “inactive”. The same measure, in the same setting: in the case of `CN1CCc2c(cc(O)c(O)c2Cl)[C@H](c2cccc(Cl)c2)C1` it was “inactive”. `COc1ccc(-n2c(=O)c(-c3ccc(F)cc3)nc3cncnc32)cc1`: the AC50 entry was “inactive”. As to `O=C1NCC2(CCN(CCc3ccccc3)CC2)O1`, the AC50 result is “inactive”. Same read-out and setting: in the case of `N#CCCn1c(=O)c(-c2ccc(Cl)cc2)nc2cnc(N3CCOCC3)nc21` it was “inactive”. For `Cc1ccc(C(=O)N/C(=C/C=C/c2ccccc2)C(=O)NCc2ccco2)cc1`, the AC50 is 2.24 µM (active). Consider `COc1ccc(NC(=O)c2cccs2)c([N+](=O)[O-])c1`, for which the AC50 result is “inactive”. On the same count and under the same terms, for `CNc1nc(NCCOC23CC4CC(CC(C4)C2)C3)nc(OCC(F)(F)F)n1` the value was 1.41 µM (active). For the compound `CS(=O)(=O)N1CCC[C@@]2(CCN(c3ccncc3)C2)C1`, the AC50 entry is “inactive”.

As for `CN(CCO)Cc1ncccc1O`, the activity, negative = inhibition is 42.9% [at 11.4 µM].

In the case of `O=C(O)[C@@H]1CCCNC1`, the activity, negative = inhibition was -17.7% [at 25.6 µM]. Regarding `O=C(CCN1CCN(c2ccccc2F)CC1)Nc1ccccc1F`, the AC50 is 4.47 µM (active). With `O=c1oc2ccccc2cc1-c1csc(NN=C2CCCCC2)n1`, the half-maximal activity concentration (AC50) was 1.58 µM (active). With `COc1ccc(C2=NC(C(F)(F)F)(C(F)(F)F)c3c(n(C)c(=O)n(C)c3=O)N2)cc1`, the AC50 result was “inactive”.

`C#CCCCO/N=C1/C[C@@H](O)[C@@H](O)[C@@H]2[C@@H]3C(=O)N(C[C@@H]4CCCO4)C(=O)[C@H]3CC[C@H]12`: the activity, negative = inhibition is -15.3% [at 11.4 µM]. For the compound `CCOC(=O)CC(Nc1nc(N2CCOCC2)nc(N2CCOCC2)n1)c1ccccc1Cl` (centres undefined), the AC50 was 3.16 µM (active). Same read-out and setting: for `Nc1cc(-c2ccncc2)c[nH]c1=O` the value was 5.01 µM (active); for `Cc1ccc(C(=O)NNC(=O)CSc2nnc3c(n2)[nH]c2ccc(F)cc23)cc1`, “inactive”. Take `COc1ccc2[nH]cc(CCNc3ncncc3-c3cccnc3)c2c1`: the concentration at half-maximal activity (AC50) is 3.16 µM (active).

Consider `CCN(CC)C(=O)c1ccc(O)c(OC)c1`, for which the AC50 entry is “inactive”. Turning to `CCN1CCN(C(=S)c2ccc(Br)cc2)CC1`, the AC50 was 7.94 µM (active).

With `Cc1ccc(C(=O)C(OC(=O)COc2ccccc2C)c2ccccc2)cc1` (centres undefined), the AC50 was 7.08 µM (active). As to `CCc1ccc(C(C(=O)NCc2ccc(OC)cc2)N(CCOC)C(=O)Cc2cccs2)cc1` (centres undefined), the AC50 was 5.62 µM (active). On to `Cc1csc(NC(=O)CNS(=O)(=O)c2cccs2)n1`, for which the half-maximal activity concentration (AC50) is 14.1 µM (active). Consider `Cc1ccc(C2NC(c3ccc(C)cc3)C(C)C(=NO)C2C)cc1` (centres undefined), for which the half-maximal activity concentration (AC50) is 0.562 µM (active).

With `COCC(=O)N1CCC2(CC1)CN(Cc1ccc(C#N)cc1)C2`, the AC50 result is “inactive”. The same measure, in the same setting: for `COc1ccc(-n2c(=O)c(CCc3ccccc3)nc3cnc(OC)nc32)cc1` the value was 6.31 µM (active); for `CCOCCCn1cnc2c([nH]c3cc(OC)ccc32)c1=O`, 1.41 µM (active). On the same count and under the same terms, for `CNC(=O)[C@H](C)[C@@H]1C[C@@]1(C)[C@@H](NC(=O)OCc1ccccc1)c1ccccc1` the value was 0.631 µM (active); for `NC(N)=N[C@H](CCC(=O)O)C(=O)O`, “inactive”; for `COc1ccc(N2C(=O)CCC(C(=O)O)C2c2ccc(F)cc2)cc1` (centres undefined), “inactive”.

Consider `O=C(Oc1ccccc1[N+](=O)[O-])c1cccnc1`, for which the AC50 result was “inactive”. As to `CC(C)C(=O)NCCn1ccc2ccccc21`, the half-maximal activity concentration (AC50) was 6.31 µM (active). In the case of `COc1ccc(N2CCN(C(=N)/C(C(C)=O)=C(\C)O)CC2)cc1`, the AC50 result was “inactive”.

Regarding `CC(C)(C)Cn1nc(-c2ccc(Cl)cc2)c2c(N)ncnc21`, the AC50 result was “inactive”.

With `CCCCC(=O)Nc1sc2c(c1C(=O)OCC)CCC(C=O)=C2Cl`, the concentration at half-maximal activity (AC50) is 14.1 µM (active). For `CO[C@@H]1COC(=O)[C@H](CCSC)NC(=O)C/C=C\[C@@H](C)COC(=O)[C@@H]2CCCN2C(=O)C/C=C\[C@H]1C`, the activity, negative = inhibition was 43.9% [at 11.4 µM]. As to `Cc1ccc(C)c(C(=N)c2ccccc2Cc2ccccc2)c1`, the AC50 was 1 µM (active). Same read-out and setting: for `O=C(Nc1ccc(Cl)c(C(F)(F)F)c1)C1CCCN(S(=O)(=O)c2cnc[nH]2)C1` (centres undefined) the value was 0.562 µM (active). Consider `C/C(=N\NC(=O)c1ccncc1)c1ccc2ccccc2c1O`, for which the AC50 was 0.501 µM (active).

For the compound `COC(=O)C/C=C\[C@@H](C)[C@@H](/C=N\OC[C@@H](O)COCc1ccco1)NS(=O)(=O)c1ccc(C)cc1`, the activity, negative = inhibition was -9.48% [at 11.4 µM].

`COC(=O)C1=C(N)N(c2ccccc2C(F)(F)F)C2=C(C(=O)CCC2)C1c1ccc2c(c1)OCO2` (centres undefined): the half-maximal activity concentration (AC50) is 20 µM (active). As for `CCOC(=O)N/N=C1/C[C@@H](O)[C@@H](O)[C@@H]2[C@@H]3C(=O)N(C(C)(C)C)C(=O)[C@H]3CC[C@H]12`, the activity, negative = inhibition is 1.59% [at 11.4 µM].

As for `N#Cc1ccc(-c2ccccc2)nc1SCC(=O)c1cccc(Cl)c1`, the half-maximal activity concentration (AC50) is 2.24 µM (active).

Take `Cc1ccc2cc(C(=O)O)c(C)nc2c1`: the AC50 result is “inactive”. For the compound `O=C(O)c1ccccc1OP(=O)(O)O`, the AC50 result was “inactive”.

For `C[C@@H](C(=O)Nc1ccc2ccccc2c1)[C@H]1C[C@]1(C)[C@H](NC(=O)OCc1ccccc1)c1ccccc1`, the AC50 was 1 µM (active).

With `COc1[nH]c2ccc(F)cc2c1C(=O)OCC1CCN(CCNS(C)(=O)=O)CC1`, the AC50 entry is “inactive”. Turning to `O=c1[nH]c(SCc2c(Cl)c(Cl)c(Cl)c(Cl)c2Cl)nc(=S)[nH]1`, the activity, negative = inhibition is -28.6% [at 11.4 µM]. As to `CCCc1nnc(SCC(=O)O)n1/N=C/c1ccc2c(c1)OCO2`, the AC50 result is “inactive”.

Regarding `CN(C)CCN(Cc1cccs1)c1ccccn1`, the AC50 result was “inactive”. For the compound `Cc1ccc(NCCC(=O)c2ccc(Cl)cc2)cc1C`, the half-maximal activity concentration (AC50) was 1.26 µM (active). As to `COc1ccc(Oc2ncc3nc(-c4ccc(Cl)cc4)c(=O)n(C)c3n2)cc1`, the AC50 result is “inactive”.

In the case of `S=C(S)NCCN1CCNCC1`, the activity, negative = inhibition was -11.3% [at 11.4 µM].

As to `Cc1nc2cnc(N(C)C)nc2n(Cc2cccs2)c1=O`, the AC50 entry is “inactive”. Still for that read-out and setting: in the case of `CCn1c(-c2ccc(N(C)C)cc2)nc2ccccc21` it was 39.8 µM (active). As to `COC(=O)c1[nH]c2ccc(Br)cc2c1NC(=O)CN1CCCc2ccccc21`, the half-maximal activity concentration (AC50) is 7.94 µM (active). For `CN1CCN(C2=Nc3ccccc3Oc3ccc(Cl)cc32)CC1`, the AC50 result was “inactive”. Regarding `O=C(O)Cc1cc2ccccc2nc1C(=O)O`, the AC50 entry is “inactive”. The same measure, in the same setting: in the case of `COc1ccc(S(=O)(=O)N(CC(=O)N2CCCC2)Cc2ccccc2)cc1` it was 5.62 µM (active); in that of `O=[N+]([O-])c1cccc2c[nH]nc12`, “inactive”. For the compound `CCOC(=O)c1c(C)nc2sc3c(=O)n(-c4ccc(C)cc4)cnc3c2c1-c1ccc(OC)cc1`, the AC50 was 1.26 µM (active).

As to `CCOC(=O)CCN1C(=O)[C@H]2[C@H]3[C@H](O)[C@H](O)C/C(=N/OC/C=C(\C)CCC=C(C)C)[C@@H]3CC[C@@H]2C1=O`, the activity, negative = inhibition is 6.34% [at 11.4 µM]. With `CSc1nsc(SC)c1NC(=O)Nc1ccccn1`, the half-maximal activity concentration (AC50) was 7.94 µM (active). For `C=CC[C@H](N)C(=O)O`, the AC50 result was “inactive”.

`OC1(c2ccc(OC(F)F)cc2)CSC(=Nc2cccnc2)N1C1CC1` (centres undefined): the AC50 was 0.0794 µM (active).

As for `O=C(CSCC(=O)OCn1nnc2ccccc2c1=O)Nc1ccc(Cl)cc1`, the AC50 is 11.2 µM (active). For the compound `COc1ccc(-c2cc(=O)c3c(O)cc(O)cc3o2)cc1`, the half-maximal activity concentration (AC50) is 1 µM (active). On the same count and under the same terms, in the case of `O=C(c1ccco1)N1CCC2(CCN(Cc3ccccc3)CC2)CC1` it was “inactive”. Consider `CSCCC(NC=C1C(=O)OC(C)(C)OC1=O)C(=O)O` (centres undefined), for which the AC50 entry is “inactive”.

Take `c1ccc2c(-n3ccnc3)nc(-c3ccoc3)nc2c1`: the AC50 was 20 µM (active). As for `O=C(OCc1nc2ccccc2s1)c1ccc(Br)s1`, the half-maximal activity concentration (AC50) was 0.447 µM (active).

`CC(C)COP(=O)(OCC(C)C)C(O)c1ccccc1F` (centres undefined): the AC50 entry is “inactive”. Still for that read-out and setting: in the case of `CC(=O)Nc1cccc(C(=O)OC(C(=O)c2ccc(C)c(C)c2)c2ccccc2)c1` (centres undefined) it was 3.98 µM (active); in that of `COc1ccccc1C1=NOC(COC(=O)c2ccc3ccccc3n2)C1` (centres undefined), 15.8 µM (active). As to `Oc1cc2c(cc1O)[C@H](c1ccccc1)CNCC2`, the AC50 entry is “inactive”. The same measure, in the same setting: for `CCOC(=O)c1nc2sc(C)c(C)c2c(=O)[nH]1` the value was 10 µM (active); for `CCCCc1ccc2nc(NC(=O)OC)[nH]c2c1`, “inactive”. For the compound `CC(=O)c1ccc(NC(=O)C(Cc2ccccc2)NC(=O)c2ccco2)cc1` (centres undefined), the AC50 is 15.8 µM (active). Turning to `COc1cc(Cl)c(CC(=O)c2c[nH]c3ccccc23)cc1OC`, the half-maximal activity concentration (AC50) is 1 µM (active).

With `CCOc1ccc(OCC)c(-c2c(=O)n(OCc3ccccc3C(=O)OC)c3ccccc3[n+]2[O-])c1`, the concentration at half-maximal activity (AC50) was 4.47 µM (active). The same measure, in the same setting: for `Nc1c(-c2cccs2)cnn1-c1nc(-c2ccc(F)cc2)cs1` the value was “inactive”. `CCN(CC)S(=O)(=O)c1ccc(C(=O)NC2=C(C(=O)OC)SCC2)cc1`: the AC50 is 8.91 µM (active). As to `O=C(O)/C=C\C=C/c1ccc2c(c1)OCO2`, the activity, negative = inhibition is 23.6% [at 11.4 µM].

Consider `O=C(CSc1nc2ccccc2s1)N1c2ccccc2Sc2ccc(C(F)(F)F)cc21`, for which the concentration at half-maximal activity (AC50) was 4.47 µM (active). On to `NS(=O)(=O)Cc1noc2ccccc12`, for which the AC50 result was “inactive”. Still for that read-out and setting: for `CC(=O)NCCC(=O)Nc1sc2c(c1-c1nc3ccccc3[nH]1)CCCC2` the value was 14.1 µM (active); for `CO/N=C(/CNC(=O)c1ccc(Cl)cc1Cl)c1ccc(Cl)cc1`, 0.398 µM (active); for `Cc1cccc(C(=O)Nc2nnc(-c3ccc(C(C)(C)C)cc3)s2)c1`, “inactive”.

Consider `CCOC(=O)C(NC(C)=O)C(=O)O` (centres undefined), for which the AC50 entry is “inactive”. Take `Cc1cccc(CNc2ncnc3ccc(-c4cccc(C#N)c4)cc23)c1`: the AC50 entry was “inactive”. On the same count and under the same terms, for `COc1ccccc1CN1CC[C@@]2(CCCN(C(=O)c3c(C)noc3C)C2)C1` the value was “inactive”; for `N=C(N)SCCc1cnc[nH]1`, “inactive”.

With `COc1ccc(CCN(C(=O)C(F)(F)F)C(C(=O)NC2CCCC2)c2cccs2)cc1` (centres undefined), the half-maximal activity concentration (AC50) is 2 µM (active).

In the case of `N#Cc1cccc(-c2nc3cnc(N4CCOCC4)nc3n(C[C@H]3CCCO3)c2=O)c1`, the AC50 entry was “inactive”.
